These results are taken from PubChem BioAssay (NCATS).

Experiment [1] in a line: Quantitative High-Throughput drug screen in 47 multiple myeloma cell lines against the NCATS MIPE library collection: XG1_PLB cell viability assay (AID 1919866). Further: nearly all actives have a fitted effect of over 35% in size. The method in brief: (§1)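 Inhibition of viability over 48 h was scored by ATP content (CellTiter-Glo) in 500-cell wells. Zero and full viability were defined by media-only and DMSO-only wells.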
Experiment [2] is described as follows: Quantitative High-Throughput drug screen in 47 multiple myeloma cell lines against the NCATS MIPE library collection: VP6_DJ cell viability assay (AID 1919867). Further: nearly all actives have a fitted effect of over 40% in size. The method in brief:
as §1

Experiment [3] in a line: Quantitative High-Throughput drug screen in 47 multiple myeloma cell lines against the NCATS MIPE library collection: UTMC2_PLB cell viability assay (AID 1919868). Further: nearly all actives have a fitted effect of over 55% in size. The note with it: CellTiter-Glo ATP luminescence, 48 h; viability (% of DMSO control): at 45.8 µM (top of the series). The method in brief:
as §1
On the technique in general: ATP-based viability assays read luminescence as a measure of living cells.

The nature of experiment [4]: Quantitative High-Throughput drug screen in 47 multiple myeloma cell lines against the NCATS MIPE library collection: PE2_PLB cell viability assay (AID 1919869). Further: nearly all actives have a fitted effect of over 35% in size. In a few lines: as §1
Experiment [5] can be described thus: Quantitative High-Throughput drug screen in 47 multiple myeloma cell lines against the NCATS MIPE library collection: PCM6_Riken cell viability assay (AID 1919870). Further: nearly all actives have a fitted effect of over 30% in size. The method in brief:
as §1

Experiment [6] in a line: Quantitative High-Throughput drug screen in 47 multiple myeloma cell lines against the NCATS MIPE library collection: RPMI8226_ATCC cell viability assay (AID 1919871). Further: nearly all actives have a fitted effect of over 30% in size. The method in brief: as §1
Experiment [7] can be described thus: Quantitative High-Throughput drug screen in 47 multiple myeloma cell lines against the NCATS MIPE library collection: OPM2_DSMZ cell viability assay (AID 1919872). Further: nearly all actives have a fitted effect of over 30% in size. In a few lines: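 We plated 500 myeloma cells per well, pinned in MIPE 4.0 compounds, and incubated for 48 hours at 37C. ATP was then quantified with CellTiter-Glo, with DMSO and media-only wells defining 100% and 0%.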

Experiment [8] can be described thus: Quantitative High-Throughput drug screen in 47 multiple myeloma cell lines against the NCATS MIPE library collection: KMS11_JCRBsus cell viability assay (AID 1919873). Further: nearly all actives have a fitted effect of over 50% in size. In a few lines:
as §1

The nature of experiment [9]: Quantitative High-Throughput drug screen in 47 multiple myeloma cell lines against the NCATS MIPE library collection: KMS28BM_JCRB cell viability assay (AID 1919874). Further: nearly all actives have a fitted effect of over 35% in size. In a few lines:
as §1

Inconclusive results are not listed. Calls of active or inactive are those of the source. The call rests on the fitted dose curve; in most records, active means well fitted cell-killing curve with a large enough effect; inconclusive means small, poorly fitted or top-dose-only effect, or effect the other way; inactive means no such curve, though single readings can be large or run the other way. Starred links: 1 amine or outer side, 2 acyl side, 3 side chain; linkers in the order of their positions; H or OH if unused. Positions of bridges follow the written chain, without caps; N, C: chain ends. Non-standard residues stand in square brackets, D forms with d. Residues, ends and D or L forms follow the SMILES beside them. Chains are numbered I, II in the order given. Actinocin(9to1) = Cc1c2oc3c(C)ccc(C(=O)[*:1])c3nc-2c(C(=O)[*:2])c(N)c1=O; NMeV = CN[CH](C(=O)O)C(C)C; Sar = CNCC(=O)O
Potency means the concentration at half of the fitted maximal effect.

As to `O=C1NC(=O)[C@@H](c2cn3c4c(cccc24)CCC3)[C@H]1c1c[nH]c2ccccc12`, the Potency in experiment [1] was 33.2 nM (active); in experiment [2], 526 nM (active); in experiment [3] it was 332 nM (active); in experiment [4], 1870 nM (active); in experiment [5], 5900 nM (active); in [6] it was 16600 nM (active). Besides, the Potency was 1320 nM (active) in experiment [7] and 118 nM (active) in experiment [8].
For the compound `CNC(=O)c1cccc(-c2ccc3c(N4CCOC[C@H]4C)nc(N4CCOC[C@H]4C)nc3n2)c1`, the Potency was 11.8 nM (active) in experiment [1]; 13.2 nM (active) in experiment [2]; 59 nM (active) in [3]; 83.3 nM (active) in experiment [4]; 118 nM (active) in experiment [5]; 20.9 nM (active) in [6].
Take `C[C@H](NC(=O)C(C#N)=Cc1cccc(Br)n1)c1ccccc1`: the Potency in experiment [1] is 2090 nM (active); in experiment [2] it was 2350 nM (active); in experiment [3], 3320 nM (active); in [4], 2640 nM (active); in [5], 2090 nM (active); in experiment [6] it was 4180 nM (active). The Potency in experiment [7] is 7430 nM (active); in experiment [8], 5260 nM (active); in [9], 7430 nM (active).
For `Cc1ncc(-c2ccnc(Nc3ccc(S(C)(=O)=O)cc3)n2)n1C(C)C`, the Potency in experiment [1] is 1480 nM (active); in experiment [2], 1870 nM (active); in experiment [3] it was 3320 nM (active); in [4], 2350 nM (active); in [5], 743 nM (active); in [6], 5900 nM (active). Moreover, in experiment [7], the Potency is 3720 nM (active).
For `COc1ccc2c(c1OC)C(=O)OC2[C@H]1c2c(cc3c(c2OC)OCO3)CCN1C` (stereo partly drawn), the Potency in [1] is 41.8 nM (active); in [2] it was 74.3 nM (active); in experiment [3] it was 132 nM (active); in experiment [4] it was 372 nM (active); in [5] it was 469 nM (active); in experiment [6], 3720 nM (active). For the same compound, the Potency in [7] was 66.2 nM (active); in experiment [8], 26.4 nM (active).
In the case of `NC(=O)Nc1sc(-c2ccc(F)cc2)cc1C(N)=O`, the Potency is 46.9 nM (active) in experiment [1]; 1320 nM (active) in experiment [2]; 743 nM (active) in experiment [3]; 372 nM (active) in experiment [4]; 833 nM (active) in [5]; 5900 nM (active) in experiment [6]. Further, the Potency is 18700 nM (active) in experiment [7], 4690 nM (active) in experiment [8] and 4690 nM (active) in [9].
In the case of `Oc1ccc(-c2ccc(-c3cc(Nc4cccc(CNC5CC5)c4)n[nH]3)cc2)c(O)c1`, the Potency in [1] was 526 nM (active); in experiment [2] it was 743 nM (active); in experiment [3], 1320 nM (active); in [4], 1320 nM (active); in [5], 590 nM (active); in experiment [6], 9350 nM (active). Also, the values for the Potency in experiment [7], in experiment [8] and in experiment [9] were 4690 nM (active), 1320 nM (active) and 1320 nM (active), respectively.
On to `COc1cc([C@@H]2c3cc4c(cc3[C@H](O)[C@H]3COC(=O)[C@@H]23)OCO4)cc(OC)c1OC`, for which the Potency was 46.9 nM (active) in [1]; 296 nM (active) in [2]; 209 nM (active) in experiment [3]; 148 nM (active) in [4]; 332 nM (active) in experiment [5]; 469 nM (active) in experiment [6]. In addition, the figures for the Potency in [7], in experiment [8] and in experiment [9] were 148 nM (active), 29.6 nM (active) and 41.8 nM (active), respectively.
As for `O=C(C=CC#Cc1cccc(NS(=O)(=O)c2ccccc2)c1)NO`, the Potency in [1] is 1870 nM (active); in [2], 1180 nM (active); in experiment [3], 833 nM (active); in experiment [4] it was 3320 nM (active); in experiment [5], 1660 nM (active); in experiment [6], 2640 nM (active). Also, the values for the Potency in [7], in [8] and in experiment [9] were 2350 nM (active), 662 nM (active) and 833 nM (active), respectively.
On to `C=CC(=O)N1CCc2ccc(-n3c(=O)ccc4cnc5ccc(-c6cnn(C)c6)cc5c43)cc21`, for which the Potency in experiment [1] was 1320 nM (active); in experiment [2] it was 2960 nM (active); in [3], 1050 nM (active); in [4], 1660 nM (active); in [5], 1660 nM (active); in experiment [6] it was 1050 nM (active). The Potency in [7] was 2350 nM (active); in experiment [8], 418 nM (active); in [9] it was 2960 nM (active).
As for `CC(C=CC(=O)NO)=C[C@@H](C)C(=O)c1ccc(N(C)C)cc1`, the Potency in [1] was 332 nM (active); in experiment [2], 372 nM (active); in experiment [3] it was 235 nM (active); in [4] it was 590 nM (active); in experiment [5] it was 469 nM (active); in [6], 332 nM (active). Further, the Potency in experiment [8] was 235 nM (active); in [9] it was 187 nM (active).
`CCc1cnn2c(NCc3ccc[n+]([O-])c3)cc(N3CCCC[C@@H]3CCO)nc12`: the Potency in experiment [1] was 23.5 nM (active); in experiment [2] it was 18.7 nM (active); in experiment [3] it was 18.7 nM (active); in experiment [4] it was 29.6 nM (active); in [5] it was 10.5 nM (active); in experiment [6] it was 37.2 nM (active). In addition, the values for the Potency in experiment [8] and in [9] were 20.9 nM (active) and 29.6 nM (active), respectively.
Turning to `O=C1NC(=O)C(=Cc2ccc3nccc(-c4ccncc4)c3c2)S1`, the Potency in [1] is 33.2 nM (active); in [2], 132 nM (active); in experiment [3], 37.2 nM (active); in experiment [4], 46.9 nM (active); in experiment [5], 166 nM (active); in experiment [6] it was 235 nM (active). The Potency in [8] is 66.2 nM (active); in experiment [9], 372 nM (active).
Turning to `Cc1c2oc3c(C)ccc(C(=O)NC4C(=O)NC(C(C)C)C(=O)N5CCCC5C(=O)N(C)CC(=O)N(C)C(C(C)C)C(=O)OC4C)c3nc-2c(C(=O)NC2C(=O)NC(C(C)C)C(=O)N3CCCC3C(=O)N(C)CC(=O)N(C)C(C(C)C)C(=O)OC2C)c(N)c1=O` (stereo not drawn) (I: TVP[Sar][NMeV] / II: TVP[Sar][NMeV]; ester I:1-I:C, II:1-II:C; linker I:N-II:N via Actinocin(9to1); configuration not given here), the Potency result in [1], in [2], in [3], in experiment [4], in experiment [5] and in experiment [6] was “inactive” each time. The Potency entry in experiment [8] and in experiment [9] was “inactive” each time.
Take `COc1cc(C[C@@H](CO)[C@H](CO)Cc2ccc(O)c(OC)c2)ccc1O`: the Potency in experiment [1] is 418 nM (active); in [2] it was 372 nM (active); in experiment [3] it was 1320 nM (active); in [4], 2350 nM (active); in [5], 132 nM (active). Moreover, the Potency entry in [7], in [8] and in experiment [9] was “inactive” in each case.
